Measured values: PubChem BioAssay (NCATS)
Records with an inconclusive call do not appear. Calls of active or inactive are those of the source. The call rests on the fitted dose curve; in most records, active means well fitted activation curve with a large enough effect; inconclusive means small, poorly fitted or top-dose-only effect, or effect the other way; inactive means flat fitted curve, though single readings scatter.

Assay: qHTS Assay for Identification of Small Molecule Agonists for Thrombopoietin (TPO) Signaling Pathway (AID 917)
Conditions: TPO signaling pathway reporter cells, agonist qHTS, stimulated with TPO at its EC50; series mostly up to 38.5 µM; activity, positive = activation: at the top concentration
Experimental: NIH Molecular Libraries Screening Centers Network [MLSCN]
NIH Chemical Genomics Center [NCGC]
The thrombopoietin (TPO) signaling pathway was assayed in murine Ba/F3 cells stably transfected with the human TPO receptor and a luciferase reporter gene controlled by the Glycoprotein IIb promoter (provided by Axxam). BaF3 cells are an IL-3-dependent pro B cell line that upon TPO stimulation, undergo cell division and induce the megakaryocyte marker, Glycoprotein IIb. The assay was screened at the EC50 of TPO (26 pM) to identify activators of the pathway.
NCGC Assay Protocol Summary:
Cells were maintained at 37 C and 5% CO2in RPMI with 10% fetal bovine serum, 0.5 ng/mL murine IL-3, 100U/ml penicillin and 100 ug/ml streptomycin. Prior to plating, cells were incubated overnight in medium without IL-3. Cells were plated at 250 cells/5uL/well into white solid 1536-well plates, 23 nL of compounds were delivered by a pin tool, and 1 uL of TPO (26 pM final concentration in IL-3 deficient medium) was added. Following 24 hrs of incubation at 37 C and 5% CO2, 4 uL of Steadylite detector mix (PerkinElmer) was added, the plates incubated at room temperature for 10 min and luminescence was measured for 10 s and 2X binning by a ViewLux detector (Perkin Elmer).
On the % scale 0 is the no-effect control and ±100 the full control effect.

SMILES | activity, positive = activation
O=C(O)c1cc2cc(Cc3cccnc3)ccc2o1 | -28.5% (inactive)
Nc1cc(Cl)c(NC2=NCCN2)c(Cl)c1 | -6.28% (inactive)
CN1CCC[C@@H]1c1cccnc1 | 12.2% (inactive)
C[N+]1(CCCCC[N+]2(C)CCCC2)CCCC1 | -2.79% (inactive)
C[C@@H]1C(=O)NC2=Nc3cccc(Cl)c3CN21 | -15.7% (inactive)
CN1[C@@H]2CC[C@H]1CC(OC(=O)c1c[nH]c3ccccc13)C2 (some centres undefined) | -0.71% (inactive)
Oc1cc(O)c2c(c1)O[C@H](c1ccc(O)c(O)c1)[C@H](O)C2 | -23.6% (inactive)
O=C1CCC(c2ccc(-n3ccnc3)cc2)=NN1 | -15% (inactive)
C1CCc2nnnn2CC1 | -18.5% (inactive)
N[C@@H](Cc1cnc[nH]1)C(=O)O | -11.4% (inactive)
COc1cc(-c2ccc(=O)[nH]n2)ccc1OC(F)F | -23.2% (inactive)
CC(C)NC[C@@H](O)COc1cccc2ccccc12 | 2.77% (inactive)
C[C@]12CC[C@@H]3c4ccc(O)cc4CC[C@H]3[C@@H]1CC[C@@H]2O | -12.7% (inactive)
CCCn1c(=O)[nH]c(=O)c2[nH]cnc21 | 7.8% (inactive)
